Screening results deposited in PubChem BioAssay by National Center for Advancing Translational Sciences (NCATS).
FBPA Giardia inh: inhibitors of Giardia lamblia fructose-1,6-bisphosphate aldolase; purified Giardia FBPA; Potency, µM (top dose mostly 59.6 µM), without a hit: top-dose activity, negative = inhibition, actives largely listed as inhibitors; actives 0.71% (n = 290,000); AID 2451; also: potency is read from the fitted curve at half-maximal effect; nearly all actives have a fitted effect of over 55% in size
Target sequence (A8B2U2 whole entry, looked up): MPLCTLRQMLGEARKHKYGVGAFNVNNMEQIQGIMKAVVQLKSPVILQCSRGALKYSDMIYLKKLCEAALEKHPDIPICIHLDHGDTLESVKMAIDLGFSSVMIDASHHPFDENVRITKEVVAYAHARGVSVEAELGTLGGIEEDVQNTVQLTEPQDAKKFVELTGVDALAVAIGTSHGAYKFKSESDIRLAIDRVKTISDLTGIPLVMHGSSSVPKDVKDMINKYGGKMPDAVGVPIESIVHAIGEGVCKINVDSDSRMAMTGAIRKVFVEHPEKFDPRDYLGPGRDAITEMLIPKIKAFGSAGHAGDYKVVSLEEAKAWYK
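40 nM FBPA preincubated 10 min at RT with compound (up to 57.5 uM final), then substrate plus GAPDH/TPI/NAD/arsenate coupling and diaphorase/resazurin added. Fluorescence read after 20 min at RT, 525/598 nm.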
Pf growth 96h: P. falciparum growth inhibition at 96 hours; AID 504834; P. falciparum luciferase reporter growth, 96 h; actives 6.9% (n = 320,000); Potency, µM (doses to about 28.7 µM), for inactives: top-dose activity change, negative = inhibition, most hits filed as inhibitors; also: potency is read from the fitted curve at half-maximal effect
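Two parasite generations (96 h, 37 C, 5% CO2) of compound exposure in infected erythrocytes (0.05% parasitemia, 2% hematocrit). Luciferase-reporter P. falciparum; decreased luminescence indicates inhibited growth, aimed at apicoplast-acting delayed death.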
HCMV inh: inhibitors of human cytomegalovirus | AID 1259415 | activity change, negative = inhibition, % at 57.5 µM | HFF cells, HCMV-luciferase reporter, 72 h; stronger effect = lower value | actives 4.5% (n = 410,000); in the data active = activity change below about -60%; inconclusive = no clear call, values can overlap the other calls; inactive = above about -39%
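Cell-based, HFFs, 1000 cells/well, 16 h 37C; cpds in DMSO + HCMV-luc, MOI 1 PFU/cell; 72 h 37C; OneGlo luminescence after 5 min RT; norm. to buffer vs Salinomycin 10uM.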
Sm TGR block: inhibitors of Schistosoma mansoni thioredoxin glutathione reductase; Q962Y6; purified TGR, DTNB reduction, TNB absorbance 405 nm; Potency, µM (series often up to 114 µM), for inactives: top-dose activity change, negative = inhibition, actives largely listed as inhibitors; actives 3% (n = 360,000); also: potency is read from the fitted curve at half-maximal effect; nearly all actives have a fitted effect of over 60% in size
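First, TGR (20 nM dispensed) and NADPH were mixed with compound. Second, a 15 min room-temperature incubation followed. Third, further NADPH and then DTNB were added to start the reaction. Finally, TNB absorbance was monitored kinetically.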
Pf growth 48h: P. falciparum growth inhibition at 48 hours (one generation) | P. falciparum luciferase growth in erythrocytes, 48 h | Potency, µM (doses to about 28.7 µM), inactives show at the highest dose activity change, negative = inhibition, actives largely listed as inhibitors | actives 5.9% (n = 310,000); also: potency is read from the fitted curve at half-maximal effect
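Growth was read as firefly luciferase luminescence after a 48 h, 37 C, 5% CO2 exposure of compounds to reporter-bearing P. falciparum cultures (0.1% parasitemia, 2% hematocrit final) in Albumax-supplemented RPMI 1640.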
* marks the source's active call; other numbers are inactive results; ? = inconclusive; . = no result given; ! = not active in a repeat; [ ] = remark or other dose. Compounds with a hit are over-represented: about 14% of the library has one in this group of screens. Unless noted, calls follow the shape of the dose curve; as a rule, active = well fitted curve in the direction sought with a large enough effect; inconclusive = small, poorly fitted or top-dose-only effect, or another doubt; inactive = no such curve, though single readings can be large; an effect the other way counts as inactive or inconclusive. % is scaled to controls: 0 for no effect and ±100 for the full control effect.

SMILES	FBPA Giardia inh	Pf growth 96h	HCMV inh	Sm TGR block	Pf growth 48h
OCCCNCc1ccc(N(c2ccccc2)c2ccccc2)cc1	?	2.3µM*	?	0%	?
COC1CCN(Cc2c(C(=O)N3CCc4ccccc4C3)nc3ccc(Cl)cn23)CC1	.	-2%	-27	-36%	?
Fc1ccc(Cc2cn3cc(-c4ccc(F)cc4)nc3s2)cc1	.	.	44	-2%	.
Cc1cc(C)cc(NC(=O)CCn2cnc3cc(C)c(C)cc32)c1	-11%	?	-24	0%	-2%
O=[n+]1c2c(n([O-])c3cc(Cl)ccc31)CCCC2	-4%	?	-28	-25%	-52%
O=C(COc1ccc(-c2nnco2)cc1)Nc1ccc(C(F)(F)F)cc1	.	-18%	-75*	0%	?
O=C(c1ccc(NC(=S)NCc2ccco2)cc1)N1CCCCC1	-3%	25%	-36	?	-22%
CN(CC(=O)Nc1cccc(S(=O)(=O)N(C)c2ccccc2)c1)Cc1cccs1	.	.	-17	.	.
COc1cc(C(=O)Nc2ccc(Cl)c(C(F)(F)F)c2)cc(OC)c1OC	-1%	-9%	-7	-2%	13µM*
Cc1ccc(NC(=O)c2ccc(OC(F)(F)F)cc2)cc1S(=O)(=O)N(C)C	-12%	?	-99*	-3%	-29%
CCOC(=O)C1=CN(Cc2ccco2)S(=O)(=O)NC1c1ccc(C(F)(F)F)cc1 (centres undefined)	.	.	12	.	.
CCOc1ccc(/C=C2\SC(=S)N(CCC(=O)Nc3ccccc3C(=O)O)C2=O)cc1	-4%	-7%	31	-2%	5%
CCc1ccc(CN2CCC(Oc3ccc(C(=O)N4CCCC4)cc3)CC2)cc1	-10%	?	-21	18%	9.3µM*
CCC(=O)N1CCc2cc(S(=O)(=O)NCCC(=O)Nc3ccccc3C)ccc21	6%	12µM*	15	8%	?
CN(C)CCCNC(=O)c1ccc(Cl)c(S(=O)(=O)N(C)c2ccccc2)c1	-10%	-15%	-1	6%	.
CCOC(=O)N1CCc2c(sc3c2C(=O)NC(c2ccc(N(C)C)cc2)N3)C1 (centres undefined)	.	.	-14	-10%	.
Cc1c(CN2CCCC(CO)(Cc3cccc(Cl)c3)C2)cnn1C (centres undefined)	-5%	?	-20	7%	-23%
CSC(=NC#N)N1CCN(C(=NC#N)SC)CC1	-2%	2%	-9	.	9.3µM*
CC(=O)OCC(=O)[C@@]12OC3(CCCC3)O[C@@H]1C[C@H]1[C@@H]3CCC4=CC(=O)C=C[C@]4(C)[C@@]3(F)[C@@H](O)C[C@@]12C	-13%	10µM*	28	0%	12µM*
COc1ccc(-n2nnnc2SCC(N)=O)cc1	4%	.	-5	-8%	0%
CC(=O)Nc1cc[n+](C(C)C(=O)c2ccc(Cl)cc2)cc1 (centres undefined)	3%	36%	?	-8%	?
CCOC(=O)OCC1OC(C#CC(C)(C)C)C=CC1OC(=O)OCC (centres undefined)	1%[12.9 µM]	.	.	.	.
COc1ccc(NC(=O)CN(C)C(=O)c2cccc(S(=O)(=O)N3CCCc4ccccc43)c2)cc1	.	?	10	14%	13µM*
Cc1cc(OCC(=O)NCC(c2cccs2)N2CCOCC2)ccc1C(C)C (centres undefined)	.	13µM*	-26	-4%	?
COc1cc(C2c3c(-c4cc(Cl)c(C)cc4O)n[nH]c3C(=O)N2Cc2cccnc2)ccc1O (centres undefined)	-14%	.	13	-28%	8.3µM*
SMILES	FBPA Giardia inh	Pf growth 96h	HCMV inh	Sm TGR block	Pf growth 48h
C[C@H](NC(=O)c1nc[nH]c1C(=O)N[C@@H](C)C(=O)OCc1ccccc1)C(=O)OCc1ccccc1	-30%	7%	85	21%	31%
COc1cccc(/C=N/NC(=O)CCc2c(C)n[nH]c2C)c1O	-3%	46%	0	0%	?
COc1ccc(NC(NC(=O)c2cccnc2)C(Cl)(Cl)Cl)cc1 (centres undefined)	-8%	37%	-85*	-17%	-16%
CCOC(=O)c1ccc(N2C(=O)c3n[nH]c(-c4ccco4)c3C2c2cccc([N+](=O)[O-])c2)cc1 (centres undefined)	-6%	57%	70	-4%	8.3µM*
CCOC(=O)c1sc2nc(CC(=O)OC)nc(NCc3ccc(Cl)cc3)c2c1C	-5%	?	-107*	-6%	.
Cc1oc(-c2cc(F)cc(F)c2)nc1CN1CCN(C(=O)c2ccco2)CC1	5%	?	10	-5%	5%
O=C(Nc1nnc(S(=O)(=O)N2CCCCC2)s1)c1ccc(F)cc1	.	.	-4	-34%	.
Cn1cc(S(=O)(=O)N2CCCCC2)cc1C(=O)Nc1ccc(OC(F)(F)F)cc1	.	.	-13	8%	.
CCOC(=O)C1=CCCN(S(=O)(=O)c2ccc(C)cc2)C1	.	.	-9	.	.
Cc1cc([N+](=O)[O-])c2ccccc2[n+]1[O-]	?	-20%	.	13µM*	?
CCCC(=O)Oc1c(Sc2ccc(Cl)cc2)c(C)nn1-c1ccccc1	.	.	27	3%	.
Cc1ccc(/C=C/C(=O)NCc2ccccn2)o1	-10%	51%	-20	18µM*	10%
C#C[C@]1(O)CCC2C3CCC4=Cc5oncc5CC4(C)C3CCC21C (some centres undefined)	.	.	-3	.	.
COc1ccc2c(c1)n([O-])c1c([n+]2=O)CCC1	-25%	12%	.	40µM*	7%
O=S(c1ccc2ccccc2c1)c1cnns1 (centres undefined)	0%	?	-68*	-45%	?
O=C(CN1CCN(c2ccc([N+](=O)[O-])cc2)CC1)c1ccccc1	-25%	?	47	11µM*	.
O=C1CSC(c2cccs2)N1c1ccccc1 (centres undefined)	0%	7.4µM*	47	-29%	6%
O=C(NCc1ccccc1F)Nc1ccc([N+](=O)[O-])cc1	-2%	13µM*	?	9%	-5%
Nc1c(C(=O)c2ccccc2)sc2nsc(SCCN3CCCC3)c12	1%	?	-91*	40µM*	?
CC(=O)c1ccc(-c2nc3ccccc3n2C)o1	-14%	122%	135	40µM*	99%
COc1ccc(N2CCc3c(C)nc4c(OC)cc(OC)cc4c32)cc1	-15%	?	-108*	7%	?
CCOc1ccc(NC(=O)CN(C)C(=O)CCCc2nc3ccccc3c(=O)[nH]2)cc1OCC	.	20%	-17	0%	-12%
Cc1cn(C2CC(OC(=O)C(C)C)C(CO)O2)c(=O)[nH]c1=O (centres undefined)	.	-10%	-5	-1%	2%
Cc1ccc(N(C(=O)Cn2nnc(-c3ccc(F)cc3)n2)C(CC(C)C)C(=O)NCC2CCCO2)cc1 (centres undefined)	-6%	?	-16	-24%	13µM*
COc1ccc(C2C=C(c3ccc(Br)cc3)Nc3nnnn32)c(OC)c1 (centres undefined)	.	.	-72*	-24%	.
CC(C)NC(=O)c1c(O)c2ccccc2[nH]c1=O	-5%	4.1µM*	?	-1%	10µM*
